Bioassay records from PubChem.
In the library only some 4.2% were active in any assay of this set; here they are far more common.
TIM10 inh: growth inhibitors of isogenic TIM10 control yeast, primary screen, counter-screen for tim10-1 yeast inhibitor project, luminescence, uHTS; S. cerevisiae TIM10 strain growth, BacTiter-Glo luminescence, 24 h; inhibition, % at 10 µM; 330,000 tested, 1.4% active;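 active = inhibition of 40% or more at the single tested concentration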;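 note: wild-type TIM10 isogenic control strain grown at permissive 25 °C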
NLRP3 yeast inh: NALP3 inflammasome inhibitors in reconstituted yeast, primary screen, luminescence, uHTS; Yeast reconstituted NLRP3/ASC/caspase-1, beta-gal luminescence, 24 h; inhibition, % at 10 µM; 330,000 tested, 0.39% active; AID 2825, 2010;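 active = inhibition of 50% or more; inactive = inhibition below 50%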;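 note: plate controls were induced DMSO wells for no effect and uninduced yeast grown without galactose for full effect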
tim10-1 inh: growth inhibitors of tim10-1 mutant yeast, primary screen, luminescence, uHTS; S. cerevisiae tim10-1 ts strain growth, BacTiter-Glo, 24 h; inhibition, % at 20 µM; 330,000 tested, 2.2% active; AID 463190, 2010;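 active = inhibition of at least 40%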;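 note: mutant grown at 25 °C; 0% = DMSO wells with yeast and 100% = wells holding no yeast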
PfHsp90 set2: growth inhibition of PfHsp90-expressing yeast, primary screen, antimalarial PfHsp90 inhibitor project, S. cerevisiae, BacTiter-Glo luminescence, single point, set 2; BacTiter-Glo ATP, 48 h; yeast lacking PDR1 and PDR3 efflux regulators; inhibition, % at 9.4 µM; AID 504621, 2011; 310,000 tested, 0.32% active;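 active = every replicate shows inhibition above about 80%, whatever the replicate mean, limit read from the data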;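 note: 0% = DMSO neutral controls and 100% = 20 µM radicicol positive controls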
tim23-1 inh: growth inhibitors of tim23-1 mutant yeast, primary screen, luminescence, uHTS; S. cerevisiae tim23-1 growth, BacTiter-Glo luminescence, 24 h; inhibition, % at 20 µM; 330,000 tested, 1.3% active; AID 463212, 2010;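 active = growth inhibition of the mutant yeast at or above 50%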;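 note: temperature-sensitive mutant grown at 25 °C; plate controls were DMSO-treated mutant yeast for no effect and medium wells lacking yeast for full effect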
NALP1 inh: NALP1 inflammasome inhibitors in reconstituted yeast, colorimetric, S. cerevisiae, triplicate retest | S. cerevisiae NALP1/ASC/caspase-1 growth, X-gal OD620, 72 h | inhibition, % at 10 µM | 280,000 tested, 0.61% active | AID 2071, 2009; in the data active = inhibition mostly above about 24%, no sharp cut-off; inactive = mostly below about 32%
tim10-1 conf: growth inhibitors of tim10-1 mutant yeast, confirmation, single concentration, luminescence, S. cerevisiae | 7,400 tested, 56% active | AID 463213, 2010 | S. cerevisiae tim10-1 ts strain growth, BacTiter-Glo, 24 h | shares compounds with tim10-1 inh | inhibition, % at 20 µM;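 active = inhibition of yeast growth at or above a set limit in either of two repeat tests at 20 µM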;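 note: tim10-1 mutant grown at permissive 25 °C to find synthetic lethal compounds; 0% = DMSO yeast wells and 100% = medium wells without yeast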
Active calls of the source: *; / = no result given.

SMILES | TIM10 inh | NLRP3 yeast inh | tim10-1 inh | PfHsp90 set2 | tim23-1 inh | NALP1 inh | tim10-1 conf
COc1cc(OC)cc(-n2nnnc2SCC(=O)N2CCCc3ccccc32)c1 | 11 | 21 | 8 | 8 | 36 | 33 | /
CC(C)c1ccc(C2OCC(C)([N+](=O)[O-])CO2)cc1 (stereo not given) | / | / | / | 5 | / | / | /
CN(CCN1CCOCC1)Cc1nc(-c2ccc(Cl)cc2)no1 | -24 | 10 | -36 | 14 | -12 | -50 | /
COCCOc1cc(Nc2nnc(C(F)(F)F)s2)c(Cl)cc1Cl | 23 | -22 | 46* | -7 | 29 | 1 | 27
COc1ccc(-c2cc(-c3ccccc3)n3ncnc3n2)cc1 | 31 | 36 | 49* | 2 | 31 | 10 | 22
O=C(O)CCn1cc(-c2ccc(F)cc2)nc1-c1ccncc1 | -5 | 1 | -7 | -2 | -12 | / | /
Cc1ccccc1CNC(=O)C(=O)NCC1CCCN1S(=O)(=O)c1cccs1 (stereo not given) | 26 | 2 | 14 | 13 | 26 | / | /
CCCCSCCCNC(=O)Nc1ccc(C)c(C)c1 | 1 | 7 | 47* | / | 31 | 19 | 15
Clc1ccc(N2CCN(c3cnc4ccccc4n3)CC2)cc1 | 18 | 22 | 6 | 7 | 1 | 49 | /
CC[C@]1(c2ccccc2C)ON(c2ccccc2C(F)(F)F)C1=O | -5 | 10 | -51 | 12 | 12 | / | /
CCCCOc1ccccc1C(=O)NNC(=S)NC(=O)c1ccccc1[N+](=O)[O-] | 17 | 26 | 19 | 1 | 1 | -8 | /
CCOc1ccc(CCNC(=O)CS(=O)Cc2nc(-c3ccc(OC)cc3)oc2C)cc1OCC (stereo not given) | 10 | -9 | 15 | 1 | 11 | 1 | /
COc1ccc(-c2cc(C(=O)N3CCOCC3)c3cc(C)ccc3n2)cc1 | 17 | 18 | 34 | 66 | 32 | 2 | /
Cc1cccc(Nc2c([N+](=O)[O-])c(=O)n(C)c3ccccc23)c1 | -23 | 12 | 17 | -48 | 14 | 20 | /
COc1ccc(CN(C)C(=O)c2ccccc2Sc2ccccc2C#N)c(OC)c1 | 9 | 21 | 17 | -8 | 32 | 3 | /
Nc1cccnc1Sc1cccc(Cl)c1 | 19 | 1 | 41* | 1 | 33 | -10 | 30
CC(C)N(C(=O)CSc1nc2ccccc2n1-c1ccccc1)C(C)C | 28 | 3 | 45* | -26 | 33 | 14 | 28
CCc1ccc(OCC(=O)N/N=C(\C)c2ccc3c(c2)OCCO3)cc1 | 13 | 38 | 23 | 28 | 44 | 41 | /
Cc1ccc2nc(N3CCN(C(=O)CCCC(=O)O)CC3)nc(-c3ccccc3)c2c1 | 21 | 5 | 25 | -7 | 29 | 7 | /
CCOC(=O)N1C2=NC(C(=O)OC)=C(C(=O)OC)[C@@H]3N(C)c4ccccc4[C@]23C[C@H]1C(=O)OC | 4 | -3 | -2 | -1 | -2 | -9 | /
N/C(=N\OC(=O)c1cccc(Cl)c1)c1ccncc1 | 20 | 2 | 42* | 3 | 22 | -17 | 30*
CCCCCCCCCS(=O)(=O)N/N=C/c1cccc([N+](=O)[O-])c1 | 14 | 11 | 42* | / | 24 | 28 | 30
CS(=O)(=O)c1ccccc1-c1nc(-c2ccc(C(F)(F)F)cc2)no1 | 28 | 20 | 40* | 4 | 44 | -3 | 20
N#Cc1ncc(Cc2ccccc2)nc1C#N | 0 | 27 | 41* | 2 | 28 | 21 | 38*
C=CCn1c(SCc2ccc(C#N)cc2)nnc1-c1cccc(Cl)c1 | 23 | 14 | 46* | 0 | 41 | 16 | 23
SMILES | TIM10 inh | NLRP3 yeast inh | tim10-1 inh | PfHsp90 set2 | tim23-1 inh | NALP1 inh | tim10-1 conf
O=c1[nH]c(S)nc2sc3c(c12)CCCC3 | -15 | 7 | -7 | 6 | -13 | -6 | /
CC(=O)[C@H]1[C@H](c2cccc(Cl)c2)C(C#N)(C#N)[C@@H]2c3ccccc3C=CN21 | 31 | -6 | 48* | / | 30 | / | 23
Cc1onc(-c2ccccc2Cl)c1C(=O)N(C)CC(=O)Nc1ccc(F)c(F)c1F | 2 | 13 | 14 | / | 16 | / | /
Cc1cc(Nc2ccccc2)c2c([N+](=O)[O-])c(C)cc(C)c2n1 | 32 | 11 | 41* | / | 45 | / | 27
Cc1c(C(=O)N2CCc3ccccc3C2)sc2nc(-c3ccccc3)cn12 | 36 | 15 | 51* | -19 | 41 | 16 | 35*
CCOc1ccc(N2C(=O)CC(N3CCN(c4ccc(Cl)cc4)CC3)C2=O)cc1 (stereo not given) | 2 | 17 | 45* | 19 | 16 | 8 | 24
CCc1ccccc1N1C(=O)[C@@H]2Cc3ccccc3CN2C1=O | -15 | 24 | -23 | 5 | -2 | 16 | /
O=C(Nc1cc(Cl)c(Cl)cc1Cl)c1cccnc1 | 4 | 3 | 1 | 4 | 4 | 20 | /
Nc1c(C(=O)NCc2ccc(F)cc2)c2nc3ccccc3nc2n1CCCN1CCOCC1 | 28 | 16 | 60* | 14 | 41 | 2 | 6
CN(C)c1ccc(S(=O)(=O)N2CCCCC2)cc1NC(=O)CCNC(=O)c1ccco1 | 6 | 18 | -13 | 0 | -5 | / | /
Cc1ccc(-c2csc(C3C(N)=NC(S)=C(C#N)C34CCCCC4)n2)cc1 (stereo not given) | 33 | 13 | 45* | / | 33 | -4 | 19
O=C(c1ccc(CS(=O)Cc2ccc(Cl)cc2)o1)N1CCN(c2ccc(F)cc2)CC1 (stereo not given) | 7 | 0 | 30 | 4 | 18 | 15 | /
COc1ccc(S(=O)(=O)Cc2ccc(C(=O)N3CCN(c4cc(C)ccc4C)CC3)o2)cc1 | 12 | 8 | 45* | -4 | 29 | 4 | -5
Cc1nc(N2CCN(c3ccccn3)CC2)c2c(C)c(C(=O)Nc3c(F)cc(F)cc3Br)sc2n1 | 7 | -3 | 40* | -86 | 27 | 4 | 15
COc1ccc(NC(=O)COC(=O)c2cc(C)oc2C)c([N+](=O)[O-])c1 | 1 | 10 | 1 | -21 | -7 | / | /
CCCC(=O)Nc1nc(C)c(-c2csc(Nc3ccccc3C)n2)s1 | 5 | 16 | 11 | -22 | 9 | -4 | /
O=C(Nc1ccc(S(=O)(=O)N2CCOCC2)cc1)c1ccc([N+](=O)[O-])o1 | 18 | -6 | 28 | 14 | 26 | -6 | /
C/C(=N/Nc1nc(C)cc(-c2ccccc2)n1)c1ccco1 | 35 | 21 | 41* | -12 | 28 | 3 | 24
COC(=O)C1=C[C@@H](C(=O)OC)[C@@H]2C3=C(C(=O)C2(C)C)[C@H](c2ccccc2)[C@@H]2C(=O)N(C)C(=O)[C@@H]2[C@@H]3C1 | 9 | 9 | 7 | -3 | 7 | / | /
